# Tests used:
# Settings in all cases: concentration: 1 μM, replicates: in singlicate; n = 1
# PRKCD = test system: PRKCD
# PRKCE = test system: PRKCE
# PRKCH = test system: PRKCH
# PRKCI = test system: PRKCI
# PRKCQ = test system: PRKCQ
# PRKD1 = test system: PRKD1
# PRKD2 = test system: PRKD2
# PRKD3 = test system: PRKD3
# PRKG1 = test system: PRKG1
# PRKG2 = test system: PRKG2
# PRKR = test system: T1, PRKR
# T1 construct: gene EIF2AK2
# PRKX = test system: PRKX
# PRP4 = test system: PRP4
# PYK2 = test system: T2, PYK2
# T2 construct: gene PTK2B
# QSK = test system: QSK
# RAF1 = test system: RAF1
# RET = test system: RET
# RIOK1 = test system: RIOK1
# RIOK2 = test system: RIOK2
# RIOK3 = test system: RIOK3
# 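Note: KINOMEscan kinase panel screen.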
Compound,%Inh (PRKCD) [%],%Inh (PRKCE) [%],%Inh (PRKCH) [%],%Inh (PRKCI) [%],%Inh (PRKCQ) [%],%Inh (PRKD1) [%],%Inh (PRKD2) [%],%Inh (PRKD3) [%],%Inh (PRKG1) [%],%Inh (PRKG2) [%],%Inh (PRKR) [%],%Inh (PRKX) [%],%Inh (PRP4) [%],%Inh (PYK2) [%],%Inh (QSK) [%],%Inh (RAF1) [%],%Inh (RET) [%],%Inh (RIOK1) [%],%Inh (RIOK2) [%],%Inh (RIOK3) [%]
O=C(Nc1ccccc1F)NC1CCN(c2ccnc(Nc3ccc(F)cc3)n2)C1 (stereo not drawn) [GSK1379722],0,13,30,10,23,0,0,0,0,0,0,17,27,0,15,19,8,24,0,15
O=C(Nc1n[nH]c2nc(-c3ccco3)c(Br)cc12)c1ccc(CN2CCCC2)cc1.O=C(O)[C@H](O)[C@@H](O)C(=O)O [SB-742352],0,2,17,0,0,0,30,0,0,0,0,0,0,42,0,17,28,0,0,0
FC(F)(F)c1ccc(-c2cc(-c3c[nH]nc3-c3ccccn3)ccn2)cc1 [GW599550],0,6,21,23,16,23,16,17,4,2,8,12,31,0,0,18,14,25,5,25
COc1ccc(NC(=O)c2ccc(-c3cc(-c4nnc(C)o4)ccc3C)cc2)cc1 [GW595885],0,4,8,0,9,2,0,0,4,0,0,5,18,0,21,6,28,12,0,0
CCCc1ccc(S(=O)(=O)NC2CCN(c3ccnc(Nc4ccc(OC)cc4)n3)C2)cc1 (stereo not drawn) [GSK1379737],0,9,0,11,0,0,3,9,0,0,0,0,60,10,0,0,28,0,0,0
Clc1cc(Nc2ncnc3cc[nH]c23)ccc1OCc1ccccn1,13,8,0,9,34,0,3,0,10,22,0,13,19,9,0,17,17,24,42,0
CCn1c(-c2ccncc2)nc2cnccc21 [SB-735216],0,37,12,46,8,0,4,0,2,8,0,0,18,1,27,6,0,12,20,0
O=c1cc(N2CCOCC2)nc2n(Cc3cccc(Cl)c3)ccn12 [GSK2296823],0,8,0,22,0,0,0,15,0,0,0,33,4,4,0,6,87,17,10,0
Nc1nc(-c2cccnc2)c(-c2ccnc3ccccc23)s1 [GW684083],0,0,31,21,4,24,34,0,0,0,0,31,19,16,5,11,0,30,38,0
COc1cc2ncnc(Nc3ccc(OCc4ccccc4Br)c(Cl)c3)c2cc1OC.Cl [GI261590],0,8,0,33,100,4,0,0,0,0,0,0,0,32,0,21,14,29,0,10
O=C(c1ccc(-c2cc(-c3c[nH]nc3-c3ccccn3)ccn2)cc1)N1CCCC1 [GW792479],12,0,0,100,0,0,0,0,13,0,4,0,12,7,0,43,5,10,0,19
COc1ccc(Nc2nccc(N3CCC(NC(=O)c4cccc(NC(C)=O)c4)C3)n2)cc1 (stereo not drawn) [GSK1379732],8,16,17,5,25,13,20,11,2,11,0,0,48,0,0,0,0,37,0,0
Cc1cccc(-c2nc(Nc3ccc4[nH]nnc4c3)c3ccccc3n2)n1 [GW867587],0,7,0,0,0,94.2,98.1,66,0,0,0,0,0,0,0,0,0,0,0,0
CCc1nc(-c2cccc(C)c2)c(-c2ccnc(NC(=O)c3ccccc3)c2)s1,20,2,4,2,0,0,0,0,0,0,0,0,10,11,0,22,0,14,8,4
Cl.Cl.c1ccc(-c2cc3ccncc3cc2OC2CCNCC2)cc1 [GSK1122999],33,82,86,21,21,15,7,0,0,0,0,34,0,10,7,12,28,33,0,45

# Reference: PMC5540273 (PLoS ONE, 2017)
